Screening data from PubChem.
ssDAF12 agonist: S. stercoralis DAF-12 nuclear receptor activators, primary screen, cell-based, luminescence, HEK293, GRIP1 co-expression, lit1-tk-luc. AID 652126, 2013. Nuclear hormone receptor DAF-12 (Strongyloides stercoralis). HEK293 ssDAF-12/GRIP1 lit1-tk-luc reporter; % of 3 µM dafachronic acid response. activation, % at 6.8 µM. actives 1% (n = 370,000);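 active means activation above the mean over all tested compounds plus 3 SD, cut at about 0.9% in these data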;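 further: 0% = DMSO-only wells and 100% = 3 µM delta7-dafachronic acid wells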
hgDAF12 agonist: H. glycines DAF-12 receptor agonists, primary screen, cell-based, luminescence, HEK293, GAL4 fusion, UAS-luciferase. Nuclear hormone receptor DAF-12 (Heterodera glycines), GAL4 fusion. HEK293 GAL4-hgDAF12 UAS-luciferase reporter, agonist luminescence; normalized to butyrate control. activation, % at 6.8 µM. actives 1.8% (n = 370,000). AID 687014, 2013;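 active means activation above a cutoff set at the mean of all screened compounds plus 3 SD, cut at about 10% in these data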;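 further: 0% = DMSO wells and 100% = sodium butyrate wells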
DAX1 inh-1: DAX1 (NR0B1) inhibitors on StAR promoter, primary screen, cell-based, luminescence, SF-1 (NR5A1), full-length DAX-1; AID 652010, 2013; inhibition, % at 6.8 µM; actives 1.1% (n = 370,000); HEK293T StAR-luciferase reporter, SF-1/DAX-1 repression relief;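 active means inhibition above the mean over all tested compounds plus 3 SD, cut at about 3.6% in these data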;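 further: 0% = DAX-1 cells with DMSO and 100% = cells lacking DAX-1 with DMSO; higher inhibition means more luminescence from relief of DAX-1 repression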
DAX1 inh-2: DAX1 (NR0B1) inhibitors, primary screen, cell-based, HEK293, Gal4-DAX1, luciferase luminescence; Nuclear receptor subfamily 0 group B member 1 (Homo sapiens), P51843; inhibition, % at 6.75 µM; HEK293 Gal4-DAX1 luciferase reporter; actives 0.99% (n = 340,000);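 active means inhibition above the mean over all tested compounds plus 3 SD, cut at about 4.2% in these data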;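 further: 0% = DAX1-transfected cells with DMSO and 100% = empty-vector control cells with DMSO; inhibition shows as a rise in luminescence from relieved DAX1 repression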
Target sequence (P51843 207-470 limits assumed): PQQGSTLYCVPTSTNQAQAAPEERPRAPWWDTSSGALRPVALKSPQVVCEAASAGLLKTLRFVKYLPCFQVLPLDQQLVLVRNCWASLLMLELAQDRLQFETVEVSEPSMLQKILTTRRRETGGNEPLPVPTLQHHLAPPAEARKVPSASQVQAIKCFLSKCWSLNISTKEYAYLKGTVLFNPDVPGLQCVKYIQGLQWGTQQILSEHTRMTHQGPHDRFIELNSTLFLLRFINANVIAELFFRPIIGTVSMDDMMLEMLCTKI
hcDAF-12 act: H. contortus DAF-12 nuclear receptor activators, primary screen, cell-based, luminescence, HEK293, lit1-tk-luc reporter; HEK293 hcDAF-12 lit1-tk-luc reporter; 0% DMSO, 100% Δ7-dafachronic acid; activation, % at 6.8 µM; actives 1.4% (n = 370,000);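 active means activation above the mean of all tested compounds plus 3 SD, cut at about 5.5% in these data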;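 further: 100% = response to 3 µM Δ7-dafachronic acid high control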
AHR act: AHR activators, primary screen, cell-based, luminescence, luciferase reporter, human; AHR-responsive luciferase reporter cells; activation, % at 5 µM; actives 2.5% (n = 320,000); AID 2796, 2010; in the data active means activation above about 47%;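 further: 0% = vehicle wells and 100% = reference agonist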
DAX1 conf: DAX1 (NR0B1) inhibitors relieving SF-1 repression, confirmation, cell-based, luminescence, HEK293T, full-length DAX-1, SF-1 activated StAR promoter | shares compounds with DAX1 inh-1 | HEK293T StAR-promoter luciferase reporter, SF-1/DAX-1 repression | inhibition, % at 6.8 µM | actives 87% (n = 2,400) | AID 652134, 2013;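 active means inhibition above the average of every tested compound plus 3 SD, cut at about 3.8% in these data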;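 further: 0% = DAX-1 cells with DMSO and 100% = no DAX-1 control cells with DMSO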
SF1 AF2mut Luc: StAR reporter signal changes without DAX1, counter-screen for DAX1 inhibitor project, cell-based, luminescence, AF-2 mutant SF-1, transactivation. shares compounds with DAX1 inh-1. HEK293 StAR-luciferase, SF-1 AF2 mutant. inhibition, % at 6.8 µM. actives 78% (n = 2,400). AID 652136, 2013;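 active means inhibition above the mean of all tested compounds plus 3 SD, cut at about 3% in these data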;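 further: 0% = DAX-1 transfected cells with DMSO and 100% = cells without DAX-1 with DMSO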
LXRb hcDAF ctr: LXR agonists, Gal4 luciferase reporter, confirmation, counter-screen for hcDAF-12 agonist project, cell-based, luminescence, HEK293, H. contortus campaign. shares compounds with hcDAF-12 act. HEK293 Gal4-LXR tk-luc reporter, 24 h; normalized: DMSO 0%, positive control 100%. activation, % at 6.8 µM. 3,400 tested, under 10 active. AID 743027, 2013;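 active means mean percent activation of the reporter above a cutoff set as the average over tested compounds plus their standard deviation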
hcDAF12 ag: H. contortus DAF-12 receptor agonists, confirmation, cell-based, luminescence, HEK293, lit1-tk-luc, triplicate; AID 743032, 2013; actives 61% (n = 3,400); shares compounds with hcDAF-12 act; HEK293 hcDAF-12 lit1-tk-luc reporter; % of Δ7-dafachronic acid response; activation, % at 6.8 µM;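 active means mean activation across triplicate tests above the threshold derived from the earlier primary screen, cut at about 5.5% in these data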;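 further: 0% = DMSO only wells and 100% = 3 µM Δ7-dafachronic acid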
hgDAF12 conf: H. glycines DAF-12 receptor agonists, confirmation, cell-based, luminescence, HEK293, GAL4-LBD fusion. shares compounds with hgDAF12 agonist. HEK293 GAL4-hgDAF12 luciferase reporter, agonist mode; percent of butyrate response. activation, % at 6.8 µM. actives 80% (n = 3,300);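 active means mean activation over triplicate wells above the hit cutoff derived from the earlier primary screen, cut at about 11% in these data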;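 further: 0% = DMSO low control and 100% = 2 mM sodium butyrate high control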
LXR ag 2: LXR agonists, Gal4 luciferase reporter, confirmation, counter-screen for hgDAF-12 agonist project, cell-based, luminescence, HEK293, H. glycines campaign | shares compounds with hgDAF12 agonist | 24 h | activation, % at 6.8 µM | 3,300 tested, under 10 active | AID 743051, 2013;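 active means mean activation of the triplicate above a set limit carried over from the primary screen, none filed active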
Active calls of the source: *; . = no result given. Only some compounds are listed: those with a hit (about 5.7% of all), similar ones and a draw of the others.

SMILES	ssDAF12 agonist	hgDAF12 agonist	DAX1 inh-1	DAX1 inh-2	hcDAF-12 act	AHR act	DAX1 conf	SF1 AF2mut Luc	LXRb hcDAF ctr	hcDAF12 ag	hgDAF12 conf	LXR ag 2
O=[N+]([O-])c1ccc(COc2ccc(CN3CCCC3)cc2)cc1	0	15*	4.8*	0	2	.	6.9*	5.6*	.	.	13*	0
CCCc1ccc(OC(=O)c2cccs2)cc1	-2	-2	0	-1	-2	1	.	.	.	.	.	.
CC(C)C(=O)Nc1ccc2nn(-c3ccccc3)nc2c1	1.0*	22*	12*	1	8.8*	-4	13*	7.3*	2	8.4*	19*	1
Cc1noc(C)c1COC(=O)c1cc2c3ccccc3n(C)c2s1	-1	1	-1	0	2	30	.	.	.	.	.	.
COc1cccc(-c2cc(C(=O)N3CCN(c4ccc(F)cc4)CC3)no2)c1	-1	-1	1	0	-2	-3	.	.	.	.	.	.
Cc1cc([N+](=O)[O-])ccc1NC(=O)c1csc(C)c1C	0	19*	5.5*	3	3	.	4.5*	2.9*	.	.	19*	1
CCc1ccc(C2=NN(C(C)=O)C(c3ccco3)C2)cc1 (stereo not given)	0	15*	4.9*	3	4	7	9.5*	5.5*	.	.	15*	0
O=C(O)c1ccc(Nc2nc(-c3ccccc3)cs2)cc1	1	15*	5.0*	2	5	6	13*	7.7*	.	.	16*	1
CCOc1ccc(NC(=O)CN(C)CC(=O)Nc2ccc(F)c(F)c2F)cc1OCC	-2	-1	0	1	1	8	.	.	.	.	.	.
Cc1oc2cc3oc(=O)cc(C)c3cc2c1C	-1	2	0	-1	-1	0	.	.	.	.	.	.
